Reference: PubChem BioAssay AID1159580 (chemical genetic matrix, 2015)
Values joined by “and” are separate entries in the source; they are usually repeats but may differ in a detail not shown here. Identical values can stand only once. About 2,000 (36%) of roughly 5,500 compounds were called active. Not shown: some 18% with an inconclusive outcome. Rule as the data show it: active = normalized growth mostly below about 0.91 (no sharp cut-off); inconclusive = no clear call, values can overlap the other calls; inactive = mostly above about 0.92. This is one part of the list.

Assay: chemical genetic growth profiling, strain panel (AID 1159580);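 also: tested at 20 µM; growth read once vehicle control cultures reached saturation at 30 °C; 1 = growth at the plate median or of vehicle wells; lower values mean less growth of the strain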
Details: S. cerevisiae deletion strains, growth OD

Measured: normalized growth

O=c1c(O)c(-c2ccccc2)oc2ccccc12
0.983 (inactive) and 0.617 (active): locus YJL095W, strain BCK1, stronger effect = lower value
inactive: locus YAL013W, strain DEP1, stronger effect = lower value 0.993 | locus YBR021W, strain FUR4, stronger effect = lower value 1.01 | locus YBR229C, strain ROT2, stronger effect = lower value 0.963 | locus YCL029C, strain bik1, stronger effect = lower value 0.983 | locus YDL035C, strain GPR1, stronger effect = lower value 0.985 | locus YDL074C, strain BRE1, stronger effect = lower value 1.01 | locus YDL101C, strain DUN1, stronger effect = lower value 0.997 | locus YDL185W, strain tfp1, stronger effect = lower value 0.974 | locus YDL192W, strain arf1, stronger effect = lower value 1 | locus YDR101C, strain arx1, stronger effect = lower value 1.03 | locus YDR150W, strain NUM1, stronger effect = lower value 0.993 | locus YDR159W, strain sac3, stronger effect = lower value 0.929 | locus YDR162C, strain NBP2, stronger effect = lower value 0.981 | locus YDR318W, strain mcm21, stronger effect = lower value 0.963 | locus YDR388W, stronger effect = lower value 0.994 | locus YDR502C, strain sam2, stronger effect = lower value 1.01 | locus YEL061C, strain CIN8, stronger effect = lower value 0.984 | locus YER110C, stronger effect = lower value 0.987 | locus YER155C, strain BEM2, stronger effect = lower value 0.999 | locus YER167W, strain BCK2, stronger effect = lower value 0.99 | locus YGL078C, strain dbp3, stronger effect = lower value 0.991 | locus YGL086W, strain mad1, stronger effect = lower value 1.04 | locus YGL248W, strain PDE1, stronger effect = lower value 0.986 | locus YGR078C, strain PAC10, stronger effect = lower value 0.991 | locus YGR135W, strain pre9, stronger effect = lower value 0.977 | locus YGR229C, strain SMI1, stronger effect = lower value 0.998 | locus YGR252W, strain gcn5, stronger effect = lower value 0.947 | locus YHR079C, strain IRE1 (second series), stronger effect = lower value 0.993 | locus YHR094C, strain hxt1, stronger effect = lower value 0.975 | locus YHR129C, strain ARP1, stronger effect = lower value 0.982 | locus YHR200W, strain rpn10, stronger effect = lower value 0.992 | locus YIL066C, strain RNR3, stronger effect = lower value 0.978 | locus YIL073C, strain SPO22, stronger effect = lower value 0.996 | locus YIL125W, strain kgd1, stronger effect = lower value 0.999 | locus YIR030C, strain dcg1, stronger effect = lower value 0.998 | locus YJL134W, strain LCB3, stronger effect = lower value 0.986 | locus YJL168C, strain set2, stronger effect = lower value 0.994 | locus YJL187C, strain SWE1 (second series), stronger effect = lower value 1.01 | locus YJR043C, strain POL32, stronger effect = lower value 0.981 | locus YJR075W, strain HOC1, stronger effect = lower value 0.982 | locus YKL009W, strain mrt4, stronger effect = lower value 0.988 | locus YKL068W, stronger effect = lower value 0.988 | locus YKL085W, strain MDH1 (second series), stronger effect = lower value 0.994 | locus YKL085W, strain MDH1, stronger effect = lower value 0.994 | locus YKR001C, strain vps1, stronger effect = lower value 1.02 | locus YLR039C, strain RIC1, stronger effect = lower value 1.01 | locus YLR058C, strain SHM2, stronger effect = lower value 0.977 | locus YLR102C, strain apc9, stronger effect = lower value 0.997 | locus YLR262C, strain YPT6, stronger effect = lower value 1 | locus YLR268W, strain sec22, stronger effect = lower value 1.03 | locus YLR330W, strain CHS5, stronger effect = lower value 0.997 | locus YLR342W, strain FKS1 (second series), stronger effect = lower value 1.01 | locus YLR371W, strain rom2, stronger effect = lower value 0.974 | locus YLR418C, strain cdc73, stronger effect = lower value 0.97 | locus YML016C, strain PPZ1, stronger effect = lower value 1 | locus YML032C, strain rad52, stronger effect = lower value 0.956 | locus YML124C, strain tub3, stronger effect = lower value 0.988 | locus YMR078C, strain ctf18, stronger effect = lower value 0.996 | locus YMR125W, strain sto1, stronger effect = lower value 0.933 | locus YMR223W, strain ubp8, stronger effect = lower value 0.965 | locus YMR307W, strain GAS1, stronger effect = lower value 0.963 | locus YNL067W, strain RPL9B, stronger effect = lower value 0.994 | locus YNL128W, strain TEP1, stronger effect = lower value 0.966 | locus YNL233W, strain BNI4, stronger effect = lower value 1.02 | locus YNL250W, strain rad50, stronger effect = lower value 0.975 | locus YNL271C, strain bni1, stronger effect = lower value 0.993 | locus YNL298W, strain CLA4, stronger effect = lower value 0.996 | locus YNL307C, strain MCK1, stronger effect = lower value 0.995 | locus YNR052C, strain pop2, stronger effect = lower value 0.959 | locus YOL006C, strain TOP1, stronger effect = lower value 1.06 | locus YOL012C, strain htz1 0.87 | locus YOL147C, strain pex11, stronger effect = lower value 0.996 | locus YOR061W, strain CKA2, stronger effect = lower value 0.966 | locus YOR069W, strain VPS5, stronger effect = lower value 0.999 | locus YOR136W, strain idh2, stronger effect = lower value 0.991 | locus YOR144C, strain elg1, stronger effect = lower value 0.982 | locus YOR184W, strain ser1, stronger effect = lower value 0.988 | locus YOR316C, strain cot1, stronger effect = lower value 0.986 | locus YPL256C, strain CLN2, stronger effect = lower value 0.886 | locus YPR119W, strain clb2, stronger effect = lower value 0.992 | locus YPR141C, strain kar3, stronger effect = lower value 0.993 | locus YPR163C, strain tif3, stronger effect = lower value 0.984 | locus YPR167C, strain met16, stronger effect = lower value 0.978 | strain wtn01, stronger effect = lower value 1.05
active: locus YAL021C, strain ccr4, stronger effect = lower value 0.424 | locus YAL026C, strain drs2, stronger effect = lower value 0.17 | locus YAL030W, strain snc1, stronger effect = lower value 0.68 | locus YBL061C, strain skt5, stronger effect = lower value 0.578 | locus YBR009C, strain hhf1, stronger effect = lower value 0.61 | locus YBR023C, strain chs3, stronger effect = lower value 0.363 | locus YBR171W, strain sec66, stronger effect = lower value 0.815 | locus YBR231C, strain swc5, stronger effect = lower value 0.418 | locus YBR279W, strain paf1, stronger effect = lower value 0.447 | locus YCL011C, strain gbp2, stronger effect = lower value 0.51 | locus YCL016C, strain dcc1, stronger effect = lower value 0.628 | locus YCL061C, strain MRC1, stronger effect = lower value 0.527 | locus YCL069W, strain vba3, stronger effect = lower value 0.47 | locus YCR088W, strain abp1, stronger effect = lower value 0.654 | locus YDL005C, strain med2, stronger effect = lower value 0.855 | locus YDL040C, strain nat1, stronger effect = lower value 0.794 | locus YDR001C, strain nth1, stronger effect = lower value 0.651 | locus YDR069C, strain doa4, stronger effect = lower value 0.302 | locus YDR137W, strain rgp1, stronger effect = lower value 0.363 | locus YDR195W, strain ref2 1.17 [resistant] | locus YDR297W, strain sur2, stronger effect = lower value 0.709 | locus YDR334W, strain swr1, stronger effect = lower value 0.347 | locus YDR335W, strain msn5, stronger effect = lower value 0.608 | locus YDR392W, strain spt3, stronger effect = lower value 0.135 | locus YEL003W, strain gim4, stronger effect = lower value 0.595 | locus YEL037C, strain rad23, stronger effect = lower value 0.465 | locus YEL061C, strain CIN8 (second series), stronger effect = lower value 0.592 | locus YER015W, strain faa2, stronger effect = lower value 0.455 | locus YER016W, strain bim1, stronger effect = lower value 0.81 | locus YER111C, strain swi4, stronger effect = lower value 0.71 | locus YER155C, strain BEM2 (second series), stronger effect = lower value 0.602 | locus YFR010W, strain ubp6, stronger effect = lower value 0.291 | locus YGL167C, strain pmr1, stronger effect = lower value 0.834 | locus YGL173C, strain kem1, stronger effect = lower value 0.271 | locus YGL227W, strain vid30, stronger effect = lower value 0.771 | locus YGL240W, strain doc1, stronger effect = lower value 0.643 | locus YGL253W, strain hxk2, stronger effect = lower value 0.356 | locus YHR013C, strain ard1, stronger effect = lower value 0.219 | locus YHR027C, strain rpn1, stronger effect = lower value 0.268 | locus YHR079C, strain IRE1, stronger effect = lower value 0.812 | locus YHR142W, strain chs7, stronger effect = lower value 0.294 | locus YJL092W, strain hpr5, stronger effect = lower value 0.545 | locus YJL095W, strain BCK1 (second series), stronger effect = lower value 0.453 | locus YJL115W, strain asf1, stronger effect = lower value 0.616 | locus YJL129C, strain trk1, stronger effect = lower value 0.77 | locus YJL154C, strain vps35, stronger effect = lower value 0.752 | locus YJL164C, strain tpk1, stronger effect = lower value 0.333 | locus YJL166W, strain qcr8, stronger effect = lower value 0.355 | locus YJL187C, strain SWE1, stronger effect = lower value 0.758 | locus YJR066W, strain TOR1, stronger effect = lower value 0.766 | locus YKL160W, strain elf1, stronger effect = lower value 0.678 | locus YKR026C, strain gcn3, stronger effect = lower value 0.777 | locus YKR091W, strain srl3, stronger effect = lower value 0.82 | locus YLL001W, strain dnm1, stronger effect = lower value 0.512 | locus YLL026W, stronger effect = lower value 0.354 | locus YLL041C, strain sdh2, stronger effect = lower value 0.872 | locus YLR027C, strain aat2, stronger effect = lower value 0.681 | locus YLR113W, strain HOG1, stronger effect = lower value 0.851 | locus YLR221C, strain rsa3, stronger effect = lower value 0.612 | locus YLR258W, strain gsy2, stronger effect = lower value 0.655 | locus YLR262C, strain YPT6 (second series), stronger effect = lower value 0.228 | locus YLR320W, strain mms22, stronger effect = lower value 0.503 | locus YLR342W, strain FKS1, stronger effect = lower value 0.513 | locus YLR357W, strain rsc2, stronger effect = lower value 0.584 | locus YLR370C, strain arc18, stronger effect = lower value 0.364 | locus YLR384C, strain iki3, stronger effect = lower value 0.877 | locus YML120C, strain ndi1, stronger effect = lower value 0.844 | locus YMR058W, strain fet3, stronger effect = lower value 0.0896 | locus YMR129W, stronger effect = lower value 0.872 | locus YMR205C, strain PFK2, stronger effect = lower value 0.506 | locus YMR231W, strain pep5, stronger effect = lower value 0.128 | locus YNL071W, strain lat1, stronger effect = lower value 0.301 | locus YNL183C, strain NPR1, stronger effect = lower value 0.8 | locus YNL209W, strain ssb2, stronger effect = lower value 0.159 | locus YNL248C, strain rpa49, stronger effect = lower value 0.567 | locus YNL322C, strain KRE1 (second series), stronger effect = lower value 0.851 | locus YNR049C, strain mso1, stronger effect = lower value 0.616 | locus YOR001W, strain rrp6, stronger effect = lower value 0.805 | locus YOR070C, strain gyp1, stronger effect = lower value 0.561 | locus YOR080W, strain dia2, stronger effect = lower value 0.689 | locus YOR083W, strain WHI5, stronger effect = lower value 0.565 | locus YOR106W, strain vam3, stronger effect = lower value 0.163 | locus YOR231W, strain MKK1, stronger effect = lower value 0.834 | locus YOR265W, strain rbl2, stronger effect = lower value 0.467 | locus YOR270C, strain vph1, stronger effect = lower value 0.16 | locus YOR290C, strain snf2, stronger effect = lower value 0.589 | locus YPL051W, strain arl3, stronger effect = lower value 0.262 | locus YPL078C, strain atp4, stronger effect = lower value 0.553 | locus YPL106C, strain sse1, stronger effect = lower value 0.676 | locus YPL240C, strain hsp82, stronger effect = lower value 0.762
0.991 (inactive) and 0.591 (active): locus YHR030C, strain SLT2, stronger effect = lower value
